PubChem BioAssay AID2108 (National Center for Advancing Translational Sciences (NCATS), 2009)
Inconclusive results are not listed. Calls of active or inactive are those of the source. Calls come from the whole dose curve; as a rule, active = well fitted curve in the direction sought with a large enough effect; inconclusive = small, poorly fitted or top-dose-only effect, or effect the other way, or another doubt; inactive = no such curve, though single readings can be large or run the other way.

molecular target: Alpha-galactosidase A (Homo sapiens) (UniProt P06280); test: Confirmation of Inhibitors of Human alpha-Galactosidase Using Spleen Homogenate; settings: alpha-galactosidase enzyme activity; series mostly up to 56.2 µM
Sequence (P06280 32-429 limits assumed): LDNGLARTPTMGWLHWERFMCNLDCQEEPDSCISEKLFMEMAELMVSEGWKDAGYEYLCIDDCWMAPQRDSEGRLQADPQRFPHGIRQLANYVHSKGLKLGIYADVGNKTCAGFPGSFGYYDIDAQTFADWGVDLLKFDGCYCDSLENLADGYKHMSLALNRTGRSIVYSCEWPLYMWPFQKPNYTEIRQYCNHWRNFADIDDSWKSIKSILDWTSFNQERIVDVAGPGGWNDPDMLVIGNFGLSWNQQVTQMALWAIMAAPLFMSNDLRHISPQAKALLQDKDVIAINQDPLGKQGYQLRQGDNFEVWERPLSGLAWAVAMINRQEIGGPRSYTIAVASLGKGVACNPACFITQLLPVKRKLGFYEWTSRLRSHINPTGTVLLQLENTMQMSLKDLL
Procedure, shortened: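 Human spleen homogenate (1 ug) with 1 mM 4-methylumbelliferyl-alpha-D-galactopyranoside in citrate-phosphate pH 5.0, 0.01% Tween-20, 37C 40 min; compounds 0.5 nM–58 uM final. Stopped at pH 10, fluorescence Ex 365/Em 440; AC50 from Hill fits.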

SMILES	outcome
O=C(O)c1cc(NCc2ccccc2)ccc1N1CCOCC1	inactive
N#Cc1c(-c2ccccc2)nc(SCc2nc(N)nc(N3CCCCC3)n2)[nH]c1=O	inactive
O=C(Cn1c(=O)n(Cc2ccccc2)c(=O)c2sc3ccccc3c21)Nc1ccccc1	inactive
O=C(O)Cc1sc(-c2cc3ccccc3oc2=O)nc1-c1ccc(-c2ccccc2)cc1	inactive
C=CCn1c2ccccc2c2nnc(SCC(=O)NC(C(=O)OC)C(C)C)nc21 (configuration not stated)	inactive
CC(N=C(NC#N)Nc1ccncc1)C(C)(C)C (configuration not stated)	inactive
CCOc1c(Br)cc(CNc2ccc(N3CCOCC3)cc2)cc1OC	inactive
N=c1sccn1CC(=O)Nc1cc(S(=O)(=O)N2CCCC2)ccc1Cl	inactive
CC(=O)NNc1nc2ccccc2s1	inactive
Clc1ccc(-c2ccnc(Oc3cc(Cl)ccc3Cl)n2)cc1	inactive
S=C(NCCc1ccccc1)N1CCn2cccc2C1c1ccncc1 (configuration not stated)	inactive
O=C(NCCCN1CCOCC1)c1cccs1	inactive
CCOc1cc(/C=C2\SC(N)=NC2=O)ccc1O	inactive
COC(=O)c1cccc(S(=O)(=O)N2CCOCC2)c1	inactive
C[C@H](NC(=O)/C(C#N)=C/c1ccc(O)c(O)c1)c1ccccc1	inactive
O=C(O)c1cc(NCc2ccc3c(c2)OCO3)ccc1N1CCOCC1	inactive
Cc1c(C#N)c(N)nc2c3c(sc12)NC(=O)CC3c1ccc(Cl)cc1 (configuration not stated)	inactive
CC1=C(C(=O)Nc2ccccc2C)C(c2ccccn2)n2nc(SCc3ccccc3F)nc2N1 (configuration not stated)	inactive
CC(C)c1nc2cc(C(=O)N3CCNC(=O)C3c3cccc(F)c3)ccc2o1 (configuration not stated)	inactive

SMILES	outcome
OC[C@H]1NC[C@H](O)[C@@H](O)[C@H]1O	inactive
CCNc1sc(C(=O)c2cccs2)c(N)c1-c1nc2ccccc2s1	inactive
COc1ccc(C2=NNC(c3cc(Cl)cc4c3OCOC4)C2)c(O)c1 (configuration not stated)	inactive
Nc1ccccc1N=Cc1ccc(-c2cccc(Cl)c2)o1	inactive
COc1cccc2ccc(/C=C/c3ccc4c(c3)OCO4)nc12	inactive
COC(=O)c1c(NC(=O)Cn2nc(C(F)F)cc2C(F)F)sc(C)c1C	inactive
COc1ccc(/C=C/c2nnc(NC(=O)COc3ccc(Cl)cc3)s2)cc1	inactive
O=C(c1cc2c(ccc3ccccc32)oc1=O)N1CCN(CCO)CC1	inactive
Clc1ccc(Nc2ncnc3ccc(Br)cc23)cc1	inactive
COc1cccc2cc(-c3nc(-c4ccccc4)c(C)s3)c(=O)oc12	inactive
O=S(=O)(c1ccccc1)N1CCN(S(=O)(=O)c2ccccc2)CC1	inactive
CCOc1c(Cl)cc(CNc2ccc3[nH]c(=O)[nH]c3c2)cc1OC	inactive
Oc1ccc(NCc2ccccc2OCc2ccccc2)cc1	inactive
CC(C)Cn1c(SCC(=O)N2CCN(S(=O)(=O)c3ccccc3)CC2)nc2ccccc21	inactive
CCOc1c(Br)cc(CNc2ccc(N3CCN(C(C)=O)CC3)cc2)cc1OC	inactive
C(=C\c1ccc2ccccc2n1)/c1ccc2c(c1)OCO2	inactive
COc1ccccc1NCC(=O)n1nc(C)cc1C	inactive
COc1ccccc1NCC(=O)c1ccc(C)c(C)c1	inactive
